# Results published in PubChem BioAssay (EPA / NIEHS).
# Records with an inconclusive call do not appear. Activity calls are given as the source filed them. How the source made its calls, unless noted: active means hit-call score of the fitted dose curve at least 0.9, where 1 is the maximum; inconclusive means response in the unintended direction; inactive means score below 0.9.
# Columns and labels:
# [1] = TOX21_p53_BLA_p2_viability: Viability Assessment in the Tox21 HCT-116 p53 Agonism Beta-lactamase Assay, Phase 2 (AID 2283591);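 further: actives lower the ATP signal meaning cytotoxicity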
# Method in brief: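 Cytotoxicity readout: CellTiter-Glo ATP luminescence, 30 min at room temperature, after the beta-lactamase read. Cells were HCT116 exposed 16 h at 37C to compounds pin-transferred at 217-fold dilution from DMSO stocks.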
# [2] = biological target: Cellular tumor antigen p53 (Homo sapiens) (UniProt P04637); experiment: TOX21_p53_BLA_p3_ratio: Tox21 HCT-116 p53 Agonism Beta-lactamase Assay, Ratio, Phase 3 (AID 2283596)
# Cellular tumor antigen p53 (Homo sapiens), sequence (P04637 whole entry, looked up): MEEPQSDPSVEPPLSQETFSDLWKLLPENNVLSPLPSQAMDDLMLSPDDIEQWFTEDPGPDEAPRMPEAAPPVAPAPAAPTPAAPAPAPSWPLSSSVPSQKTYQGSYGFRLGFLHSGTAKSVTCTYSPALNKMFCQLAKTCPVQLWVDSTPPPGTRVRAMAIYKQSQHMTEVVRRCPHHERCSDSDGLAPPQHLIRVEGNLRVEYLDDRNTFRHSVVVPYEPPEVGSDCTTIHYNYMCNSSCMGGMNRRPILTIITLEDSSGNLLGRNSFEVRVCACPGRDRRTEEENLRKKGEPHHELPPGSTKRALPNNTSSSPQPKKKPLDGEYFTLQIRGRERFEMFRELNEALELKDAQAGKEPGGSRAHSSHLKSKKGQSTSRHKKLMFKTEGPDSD
# Method in brief: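 HCT116 p53-bla cells (4000/well) given compound in DMSO (217-fold dilution) after 5 h, incubated 16 h at 37C. CCF4-AM substrate 2 h at room temperature; 460/530 nm emission ratio, gain fitted against DMSO.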
# [3] = biological target: Cellular tumor antigen p53 (Homo sapiens) (UniProt P04637); experiment: TOX21_p53_BLA_p5_ratio: Tox21 HCT-116 p53 Agonism Beta-lactamase Assay, Ratio, Phase 5 (AID 2283599)
# Method in brief: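 Beta-lactamase reporter ratio (blue 460 nm over green 530 nm, 405 nm excitation) after 2 h CCF4-AM loading, in HCT-116 cells exposed 16 h at 37 C to compounds pinned at 217-fold dilution. Increases relative to DMSO baseline scored.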
# [4] = TOX21_p53_BLA_p3_viability: Viability Assessment in the Tox21 HCT-116 p53 Agonism Beta-lactamase Assay, Phase 3 (AID 2283593);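 further: cells exposed to compound for 16 h before reading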
# Method in brief: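 Cellular ATP was quantified by CellTiter-Glo luminescence, read after 30 min at room temperature. Beforehand, HCT116 cells (4000/well) received compound 5 h post-seeding, 217-fold diluted from DMSO, then incubated 16 h at 37C.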
# [5] = TOX21_p53_BLA_p4_viability: Viability Assessment in the Tox21 HCT-116 p53 Agonism Beta-lactamase Assay, Phase 4 (AID 2283597);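 further: hits lower the luminescence signal meaning cytotoxicity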
# Method in brief: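 Compound exposure of HCT116 cells lasts 16 h at 37C, 5% CO2, with DMSO stocks diluted 217-fold. Cellular ATP is then quantified by CellTiter-Glo luminescence after 30 min at room temperature.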
# [6] = biological target: Cellular tumor antigen p53 (Homo sapiens) (UniProt P04637); experiment: TOX21_p53_BLA_p4_ratio: Tox21 HCT-116 p53 Agonism Beta-lactamase Assay, Ratio, Phase 4 (AID 2283601)
# Method in brief: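 Signal is the blue/green (460nm/530nm) ratio of cleaved versus uncleaved CCF4-AM substrate, read after 2 h substrate loading. Cells were HCT116 carrying the p53-responsive beta-lactamase reporter, dosed 16 h at 37C, 5% CO2; CellTiter-Glo measured in parallel.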
# [7] = TOX21_p53_BLA_p5_viability: Viability Assessment in the Tox21 HCT-116 p53 Agonism Beta-lactamase Assay, Phase 5 (AID 2283600)
# Method in brief: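 Counter-readout for cytotoxicity: ATP-dependent luminescence from CellTiter-Glo, read in the beta-lactamase wells after 30 min at RT, following a 16 h compound exposure at 37C.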
# [8] = biological target: Cellular tumor antigen p53 (Homo sapiens) (UniProt P04637); experiment: TOX21_p53_BLA_p2_ratio: Tox21 HCT-116 p53 Agonism Beta-lactamase Assay, Ratio, Phase 2 (AID 2283592)
# Method in brief: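 An inducible beta-lactamase reporter in HCT116 cells signals p53 pathway activation. After 16 h chemical exposure at 37C, cells load CCF4-AM substrate for 2 h at room temperature; activity is the cleaved/uncleaved emission ratio relative to DMSO.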
# [9] = UKN5_HCS_SBAD2_cell_viability: Viability Assessment in the University of Konstanz (UKN) Leist Lab Neurite Outgrowth Assay in human iPSC-derived immature Dorsal Root Ganglia Neurons (UKN5) (AID 2284056; active means hit-call score of the fitted dose curve at least 0.9, where 1 is the maximum; inactive means score below 0.9)
# Method in brief: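 iPSC-derived immature peripheral neurons (SBAD2) seeded on Matrigel with CHIR99021, SU5402 and DAPT, dosed 1 h later for 24 h. Viability from Hoechst H-33342 and calcein-AM live staining, high-content imaging; bidirectional fit versus DMSO.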
# [10] = UKN5_HCS_SBAD2_neurite_outgrowth: University of Konstanz (UKN) Leist Lab Neurite Outgrowth Assay in human iPSC-derived immature Dorsal Root Ganglia Neurons (UKN5) (AID 2284070; active means hit-call score of the fitted dose curve at least 0.9, where 1 is the maximum; inactive means score below 0.9); conditions: actives raise or lower the signal
# Method in brief: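 Read-out: calcein-AM-stained neurite area by high-content imaging, Hoechst H-33342 for viability, after 24 h exposure of iPSC-derived immature dorsal root ganglia neurons. Activity fitted in both directions relative to DMSO baseline.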
# [11] = UKN2_HCS_IMR90_neural_migration: University of Konstanz (UKN) Leist Lab Neural Crest Cell Migration Assay in human induced IMR90 Pluripotent Stem Cells (UKN2) (AID 2284204; active means hit-call score of the fitted dose curve at least 0.9, where 1 is the maximum; inactive means score below 0.9); conditions: actives raise or lower the signal
# Method in brief: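 Migration of human IMR90-derived neural crest cells into a stopper-defined gap is imaged after 24 h chemical treatment. Activity is fitted bidirectionally relative to DMSO.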
# [12] = UKN4_HCS_LUHMES_neurite_outgrowth: University of Konstanz (UKN) Leist Lab Neurite Outgrowth Assay in human LUHMES cells (UKN4) (AID 2284206; active means hit-call score of the fitted dose curve at least 0.9, where 1 is the maximum; inactive means score below 0.9); conditions: actives raise or lower the signal
# Method in brief: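 Day 0 switch to differentiation medium; day 2 replate (30000 cells/well) without cAMP and GDNF; compounds added 30 min–2 h later. At 23.5 h, 30 min calcein-AM/H-33342 live stain, then imaging.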
# [13] = UKN4_HCS_LUHMES_cell_viability: Viability Assessment in the University of Konstanz (UKN) Leist Lab Neurite Outgrowth Assay in human LUHMES cells (UKN4) (AID 2284232; active means hit-call score of the fitted dose curve at least 0.9, where 1 is the maximum; inactive means score below 0.9)
# Method in brief: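 Fluorescence intensity from high-content imaging of Hoechst H-33342/calcein-AM-stained cells served as the viability read-out. Human LUHMES precursors were differentiated 2 days, replated and treated 24 h; curves were fitted bidirectionally against DMSO.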
# [14] = UKN2_HCS_IMR90_cell_viability: Viability Assessment in the University of Konstanz (UKN) Leist Lab Neural Crest Cell Migration Assay in human induced IMR90 Pluripotent Stem Cells (UKN2) (AID 2284233; active means hit-call score of the fitted dose curve at least 0.9, where 1 is the maximum; inactive means score below 0.9;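 further: viability of neural crest cells differentiated from IMR90 iPSC measured by calcein-AM fluorescence imaging; cells exposed to compound for 24 h after a 24 h migration phase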)
# Method in brief: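 Human IMR90-derived neural crest cells were allowed to migrate for 24 h into a cell-free zone, then exposed to test chemicals for 24 h. Calcein-AM and Hoechst staining with high-content imaging gave viability, analysed against DMSO baseline.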
structure (smiles),measurement,setting,value
CCCCCON=O,outcome,[1],inactive
same,outcome,[2],inactive
same,outcome,[3],inactive
CC(C)C[C@H]1C(=O)N2CCC[C@H]2[C@]2(O)O[C@](NC(=O)[C@@H]3C[C@@H]4c5cccc6[nH]cc(c56)C[C@H]4N(C)C3)(C(C)C)C(=O)N12,outcome,[1],inactive
same,outcome,[4],inactive
same,outcome,[5],inactive
same,outcome,[3],inactive
same,outcome,[6],inactive
CO[C@H]1[C@@H](O)C[C@H](O[C@H]2[C@@H](O)C[C@H](O[C@H]3[C@@H](O)C[C@H](O[C@H]4CC[C@@]5(C)[C@H](CC[C@@H]6[C@@H]5C[C@@H](O)[C@]5(C)[C@@H](C7=CC(=O)OC7)CC[C@]65O)C4)O[C@@H]3C)O[C@@H]2C)O[C@@H]1C,AC50,[1],109 nM (active)
same,outcome,[2],inactive
same,AC50,[5],98.4 nM (active)
same,AC50,[7],83.6 nM (active)
same,outcome,[6],inactive
[O]=[Cr](=[O])([OH])[O][Cr](=[O])(=[O])[OH],AC50,[1],15.1 µM (active) [middle of 4 runs]
same,AC50,[4],11.4 µM (active) [middle of 4 runs]
same,AC50,[5],18.4 µM (active) [middle of 4 runs]
same,AC50,[3],13.2 µM (active) [middle of 4 runs]
same,AC50,[7],28.1 µM (active) [middle of 4 runs]
same,AC50,[6],13.6 µM (active) [middle of 4 runs]
CNC(=O)Oc1c(C(C)(C)C)cc(C)cc1C(C)(C)C,outcome,[8],inactive
same,outcome,[4],inactive
CC(C)NCC(O)c1ccc(N)c(C#N)c1 (stereo not drawn),outcome,[1],inactive
same,outcome,[3],inactive
same,outcome,[7],inactive
same,outcome,[6],inactive
CCN(CC)CCOC(=O)C(C)(c1ccccc1)c1ccccc1,outcome,[1],inactive
same,outcome,[5],inactive
same,outcome,[3],inactive
Cc1cccc(N)c1C,outcome,[1],inactive
same,outcome,[5],inactive
same,outcome,[3],inactive
same,outcome,[7],inactive
same,outcome,[6],inactive
CC(=O)[C@H]1CC[C@H]2[C@@H]3CC[C@H]4C[C@H](O)CC[C@]4(C)[C@H]3C(=O)C[C@]12C,outcome,[1],inactive
same,outcome,[5],inactive
CNC(C)(C)Cc1ccccc1,outcome,[1],inactive
same,outcome,[3],inactive
same,outcome,[7],inactive
same,outcome,[6],inactive
O=[N+]([O-])O[C@H]1CO[C@H]2[C@@H]1OC[C@H]2O[N+](=O)[O-],outcome,[1],inactive
same,outcome,[6],inactive
ClC(Cl)=C(Cl)Cl,outcome,[1],inactive
same,outcome,[5],inactive
same,outcome,[3],inactive
same,outcome,[7],inactive
same,outcome,[6],inactive
CNC(=O)Oc1ccccc1C(C)C,outcome,[1],inactive
same,outcome,[2],inactive
same,outcome,[6],inactive
c1ccc(C2(c3ccccc3)CC2C2=NCCN2)cc1 (stereo not drawn),outcome,[1],inactive
same,outcome,[5],inactive
same,outcome,[7],inactive
O=NN1CCCCC1,outcome,[1],inactive
same,outcome,[2],inactive
same,outcome,[3],inactive
same,outcome,[7],inactive
same,outcome,[6],inactive
c1cncc([C@@H]2CCCCN2)c1,outcome,[8],inactive
N#CNC#N,outcome,[1],inactive
same,outcome,[5],inactive
same,outcome,[7],inactive
same,outcome,[6],inactive
CCCBr,outcome,[1],inactive
same,outcome,[5],inactive
same,outcome,[3],inactive
CN(C)CCCCCCN(C)C,outcome,[1],inactive
same,outcome,[7],inactive
same,outcome,[6],inactive
COc1ccc2c(C(=O)c3ccc(Cl)cc3)c(C)n(CC(=O)O)c2c1,outcome,[1],inactive
same,outcome,[5],inactive
same,outcome,[3],inactive
same,outcome,[6],inactive
CCOC(=O)c1cn2nc(OP(=S)(OCC)OCC)cc2nc1C,outcome,[1],inactive
same,outcome,[5],inactive
same,outcome,[7],inactive
same,outcome,[6],inactive
CN1CC[C@]23c4c5ccc(O)c4O[C@H]2[C@@H](O)C=C[C@H]3[C@H]1C5,outcome,[1],inactive
same,outcome,[7],inactive
same,outcome,[9],inactive
same,outcome,[10],inactive
same,outcome,[11],inactive
same,outcome,[12],inactive
same,outcome,[13],inactive
same,outcome,[14],inactive
CC1CN1 (stereo not drawn),outcome,[8],inactive
same,outcome,[4],inactive
same,outcome,[2],inactive
same,outcome,[5],inactive
